From PubChem BioAssay AID504652 (National Center for Advancing Translational Sciences (NCATS), 2011)
Out of some 360,000 compounds screened, about 11,000 (3.1%) were called active. Rule as the data show it: active = activity change below about -30%; inactive = the rest. The full list was thinned out, with actives kept by preference.

target: D(1A) dopamine receptor (Homo sapiens) (UniProt P21728); assay: Antagonist of Human D 1 Dopamine Receptor: qHTS; settings: HEK293 TREx D1 cells, calcium flux, dopamine EC80; at 10 µM; hits give low values
Sequence (P21728 whole entry, looked up): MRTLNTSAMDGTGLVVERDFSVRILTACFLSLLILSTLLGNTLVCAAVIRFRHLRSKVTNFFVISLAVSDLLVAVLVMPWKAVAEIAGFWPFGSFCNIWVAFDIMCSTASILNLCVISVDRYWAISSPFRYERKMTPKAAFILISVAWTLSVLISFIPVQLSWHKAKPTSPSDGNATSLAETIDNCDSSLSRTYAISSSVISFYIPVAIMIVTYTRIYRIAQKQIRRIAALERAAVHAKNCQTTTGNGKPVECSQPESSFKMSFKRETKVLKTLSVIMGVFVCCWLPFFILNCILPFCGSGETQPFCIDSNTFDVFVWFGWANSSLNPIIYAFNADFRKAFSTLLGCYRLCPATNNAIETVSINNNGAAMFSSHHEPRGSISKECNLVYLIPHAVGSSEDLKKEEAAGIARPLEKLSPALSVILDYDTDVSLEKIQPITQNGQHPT
Outline: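 Kinetic fluorescence of a calcium dye serves as the read-out. D1-expressing Hek293 Trex cells, induced overnight at 30 C, are exposed to compound for 180 s before an EC80 dopamine addition, then read 180 s further.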
% is scaled to controls: 0 for no effect and ±100 for the full control effect.

Activity change, negative = inhibition, active:
COc1ccccc1CSc1ncc(-c2ccc([N+](=O)[O-])cc2)[nH]1 -37.4%, CN(Cc1ccccc1)CC(O)COc1ccc(CNCc2cc3ccccc3s2)cc1 (stereo not given) -41.2%, Cn1c(COc2ccccc2C(C)(C)C)nc2ccccc21 -65.7%, O=C(NCCc1c[nH]c2ccccc12)C1CCN(Cc2ccc(Br)cc2)CC1 -56.3%, CCN(CC)C(=O)CC(c1ccc2c(c1)OCO2)c1c(OC)cc(OC)c2c(-c3ccccc3)cc(=O)oc12 (stereo not given) -44.6%, CCN(CC)c1nc(-c2ccccc2)cc(C(F)(F)F)c1C#N -72.6%, CCc1ccc(Oc2coc3cc(OC(=O)c4cc5ccccc5oc4=O)ccc3c2=O)cc1 -33.2%, O=C(Cc1c[nH]c2ccccc12)OCCOC(=O)Cc1c[nH]c2ccccc12 -32.2%, CN(C)CCN(C(=O)C1=COCCO1)c1nc2ccc(Cl)cc2s1 -46.4%, Cn1nccc1C(=O)N1CCCC(C(=O)c2ccc(Oc3ccccc3)cc2)C1 (stereo not given) -33%, Cc1ccc2cccc(OCCCOc3ccccc3CO)c2n1 -71.7%, Cc1nc(NC2=NC(C(=O)Nc3ccc(Cl)cc3)CC(=O)N2)nc2ccccc12 (stereo not given) -50.2%, COc1cc(COCC(O)CN2CCN(Cc3ccc4c(c3)OCO4)CC2)cc(OC)c1OC (stereo not given) -31.1%, COc1ccc(S(=O)(=O)N2CCOCC2)c(C)c1C -50.9%, Cc1ccc(NC(=O)N2CCC(c3nc4c(nnn4Cc4c(F)cccc4Cl)c(=O)[nH]3)CC2)cc1 -40.8%, CC1CCN(c2c(NCc3ccc(C(=O)NCc4ccccc4)cc3)c(=O)c2=O)CC1 -34.3%, Cc1nnc(SCc2cc(=O)c3cc(F)ccc3[nH]2)n1C -67.4%, CCOc1ccc(Nc2nc3c(S(=O)(=O)c4cccc(Cl)c4)nnn3c3ccsc23)cc1 -38.1%

Activity change, negative = inhibition, inactive:
COc1ccc(N=C2SC(C(=O)Nc3ccc(F)cc3)CC(=O)N2C)cc1 (stereo not given) 5.67%, CCC(=O)N(Cc1ccccc1)c1ccccn1 -9.42%, O=[N+]([O-])c1ccc(NCCCO)c(C(F)(F)F)c1 6.05%, COc1ccc(S(=O)(=O)N(CC(=O)NCc2ccco2)c2ccc(F)cc2)cc1 -3.07%, Cc1ccc(N(CC(=O)NCC(C)c2ccccc2)S(=O)(=O)N(C)C)cc1 (stereo not given) -3.48%, CCc1cccc(NC(=O)c2cc(-c3ccccc3)n[nH]2)c1 -7.87%, O=C(c1ccc2c(c1)N(Cc1ccc(Cl)cc1)C(=O)c1ccccc1S2(=O)=O)N1CCCCC1 5.67%, O=C(Cc1ccc(-n2c(=O)[nH]c3ccccc3c2=O)cc1)N1CCN(c2cccc(Cl)c2)CC1 -8.8%, Cc1ccc(S(=O)(=O)n2nc(C)c(S(=O)(=O)N3CCCCCC3)c2C)cc1 17.9%, CCn1cc(CN2CCC(C(=O)Nc3cccc(-c4cccc(Cl)c4)c3)CC2)c(C)n1 -1.32%, CC(=O)c1ccc(NC(=O)c2ccc(-n3cncn3)c([N+](=O)[O-])c2)cc1 2.28%, O=C(NCc1ccccc1)c1ccc(CNc2c(N3CCCC3)c(=O)c2=O)cc1 -9.38%, NC1=NC(c2cc(F)cc(F)c2)n2c(nc3ccccc32)N1 (stereo not given) 0.602%, O=C(CSc1nnc(Nc2ccccc2F)s1)NC1CCCC1 -3.18%, Cc1nn(CCOc2ccccc2)c(=O)n1-c1ccccc1F -11.9%, CN(Cc1ccccc1)c1ncnc2onc(-c3ccc(F)cc3)c12 -1.84%, CN1CCN(CCNC(=O)Nc2ccc([N+](=O)[O-])cc2)CC1 -6.04%, COc1cccc(CNC(=O)Cn2c(=O)c3cccn3c3ccc(F)cc32)c1OC 4%, O=C(CCc1cn(Cc2ccc(F)cc2)c2ccccc12)NC1CCCCC1 -2.06%, COc1ccccc1NC(=O)C1=C(C)Nc2ncnn2C1c1sccc1C (stereo not given) 2.71%, Cc1ccc(S(=O)(=O)c2nnn3c2nc(N2CCN(c4ccccn4)CC2)c2ccccc23)cc1 -20.2%, CC(C)c1ccc(NC(=O)c2ccc(Cn3nc(N4CCN(c5ccccc5)CC4)ccc3=O)o2)cc1 -6.07%, CCOc1cc(C2C(C(=O)OC)=C(C)NC3=C2C(=O)c2ccccc23)ccc1O (stereo not given) -1.02%, Cn1c(=O)c(=O)n(C)c2cc(S(=O)(=O)NCCc3ccccc3)ccc21 -4.68%, Cc1cc(OCC(=O)NC2CCN(C)CC2)ccc1[N+](=O)[O-] -13%, O=C(COc1ccccc1F)NNC(=O)c1ccc(N2CCCCC2)c([N+](=O)[O-])c1 -3.15%, COc1cccc(-n2cc(C(=O)NCc3cccc(Cl)c3)c3ccccc3c2=O)c1 -9.19%, CC(NC(=O)c1cc(=O)[nH]c2ccccc12)c1ccc(F)cc1F (stereo not given) -0.391%, Cc1ccc(NC(=O)c2ccc3[nH]c(C)cc(=O)c3c2)c(C)c1 -2.41%, CCOC(=O)C1CCCN(CC(=O)Nc2cc(C)c3c(=O)oc4ccccc4c3n2)C1 (stereo not given) -9.54%, COc1ccc(N2CCN(S(=O)(=O)c3ccc4c(c3)N(C(C)=O)CCO4)CC2)cc1 -18%, O=C(Nc1cccc2cccnc12)C(F)(F)F 5.04%, COc1ccc2c(C)cc(SCC(=O)NCC3CCCO3)nc2c1 (stereo not given) -21.4%, COc1ccc(NC(=O)CN2CCCN(Cc3ccccc3)S2(=O)=O)cc1 -2.48%, O=C(CC1NCCNC1=O)Nc1ccc(Oc2ccccc2)cc1 (stereo not given) 1.7%, CC(=O)c1cccc(NC(=O)CSc2nc3c(c(=O)[nH]2)CCC3)c1 -6.03%, Cc1ccc(CNC(=O)COc2ccc3c(c2)CCC3)cc1 0.495%, CCOc1ccccc1C(=O)NC1(C(F)(F)F)NC(=O)N(CCc2ccc(OC)c(OC)c2)C1=O (stereo not given) 12%, Cc1ccc(Nc2nnc(-c3ccc(C)c(S(=O)(=O)N4CCCCC4)c3)c3ccccc23)cc1 -4.3%, O=C(Nc1ccc(OC(F)(F)F)cc1)C1CCCN(S(=O)(=O)c2ccc(Br)s2)C1 (stereo not given) -19.1%, Cc1ccccc1C(=O)Nc1nnc(S(=O)(=O)N(C)c2ccc(Cl)cc2)s1 -3.48%, O=C(Cn1c(=O)n(-c2ccc(F)cc2)c(=O)c2sccc21)Nc1cccc(C(F)(F)F)c1 10.9%, O=C(O)C1CCN(S(=O)(=O)N2CCOCC2)CC1 0.172%, COc1ccc(C(=O)COC(=O)c2ccc([N+](=O)[O-])s2)cc1OC 3.97%, COc1ccc(-n2cc(-c3ccccc3)c3c(=S)nc[nH]c32)cc1 -0.706%, Cc1oc2cc(Br)c(O)c(Br)c2c1C(=O)c1ccccc1 -4.24%, COC(=O)CN1C(=O)CSc2ccc(S(=O)(=O)Nc3cc(C)ccc3C)cc21 7.51%, COc1cc(C)ccc1OCCSc1nc2ccc(NC(=O)c3ccc(C)cc3)cc2s1 5.21%, O=C(CSc1nccn1Cc1ccc(F)cc1)NCc1ccccc1 9.06%, Cc1c(CN2CCC(CO)(CCOc3ccccc3)CC2)[nH]c2ccc(Cl)cc12 -2.77%, O=C(OCc1cc(=O)n2nc(C3CC3)sc2n1)c1ccccc1Cl -4.47%, COc1cccc(NC(=O)CN2C(=O)c3ccccc3Sc3ncccc32)c1 5.53%, COc1ccc(C(=O)Nc2ccc(-n3nncc3-c3ccccc3)cc2)cc1OC -8.31%, O=C(NCC(c1ccc2c(c1)OCO2)N1CCN(c2ccccc2)CC1)C(=O)Nc1ccccc1F (stereo not given) 4.02%, COc1cc(NC(=O)Nc2ccc(C)cc2)cc([N+](=O)[O-])c1 -3.95%, O=C(Nc1ccc(S(=O)(=O)NCC2CCCO2)cc1)c1ccc(F)cc1 (stereo not given) -29.6%, Cc1ccc(-c2nn3c(=O)cc(CN4CCN(C(=O)Nc5cccc(C(F)(F)F)c5)CC4)nc3s2)cc1 4.59%, O=C(COc1ccc(Cl)cc1)N(Cc1ccco1)Cc1ccco1 -16.4%, Cc1ccc(S(=O)(=O)c2c(N)n(C)c3nc4ccccc4nc23)cc1 -3.59%, CCOC(=O)c1cccc(NS(=O)(=O)c2c(C(=O)N3CCCCCC3)c(C)n(C)c2C)c1 14.9%, Cc1nc2nc(SCC(=O)N(Cc3ccccc3)C(C)C)nn2c(C)c1Cc1ccccc1Cl -7.72%, O=C(Nc1ccncc1)Nc1ccc(F)cc1 9%, COc1ccc(CCNC(=O)C(=O)NCc2ccccc2C)cc1OC 3.05%, COC(=O)c1sccc1NC(=O)c1ccc(Cl)cc1 1.11%, Cc1c(N=Nc2ccc(N(C)C)cc2)c(=O)n(-c2ccccc2)n1C -0.41%, O=[S+]([O-])(c1ccc(OC(F)(F)F)cc1)N1CCN([S+](=O)([O-])c2ccc3c(c2)OCCO3)CC1 -7.55%, CCN1CCN(CCCNC(=O)c2cnn(-c3ccc(C)cc3C)c2C2CCN(C(=O)OC(C)(C)C)CC2)CC1 6.05%, COc1ccc(NC(=O)COCc2cc(-c3ccco3)on2)cc1 8.36%, CCCC(=O)Nc1cc(C(=O)NCc2ccc(OC)cc2)ccc1S(=O)(=O)c1ccc(Cl)cc1 3.26%, CCOC(=O)CN1C(C(=O)c2ccccc2)=C(OC(=O)C(C)(C)C)c2ccccc2S1(=O)=O -13.9%, CCOc1ccc(C(=O)Nc2ccc3nc4c(c(Nc5ccccc5OC)c3c2)CCCC4)cc1 -7.4%, COc1ccc(N2CCN(Cc3nc4c(c(=O)[nH]c(=O)n4C)n3Cc3ccc(Cl)cc3)CC2)cc1 -1.05%
